Among the data in PubChem BioAssay (EPA / NIEHS) are outcome and AC50 values, retold here.

Read-out in experiment [1]: Tissue Factor, F3 (gene 2152)
In words: BSK_CASM3C_TissueFactor: BioMAP Diversity Plus: CASM3C Assay for Tissue Factor Biomarker Activity (AID 2283052).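 Note: cell surface tissue factor protein level read by ELISA.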 The settings on record: primary human coronary artery smooth muscle cells; actives raise or lower the signal.

Read-out in experiment [2]: Interferon-gamma inducible Protein 10 (IP10), CXCL10 (gene 3627)
Put plainly: BSK_hDFCGF_IP10: BioMAP Diversity Plus: hDFCGF Assay for Interferon-gamma inducible Protein 10 (IP10) Biomarker Activity (AID 2283053). The settings on record: primary human foreskin fibroblasts; actives raise or lower the signal. In short, it runs like this: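 Primary foreskin fibroblasts, human; 24 h compound exposure; IP-10 by ELISA; bidirectional fit vs DMSO.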

Read-out in experiment [3]: Urokinase-type plasminogen activator receptor (uPAR), PLAUR (gene 5329)
In words: BSK_CASM3C_uPAR: BioMAP Diversity Plus: CASM3C Assay for Urokinase-type plasminogen activator receptor (uPAR) Biomarker Activity (AID 2283054).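 Note: cell-surface uPAR protein level quantified by ELISA.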 The settings on record: primary human coronary artery smooth muscle cells; actives raise or lower the signal.

Read-out in experiment [4]: Vascular cell adhesion molecule 1 (VCAM1), VCAM1 (gene 7412)
Put plainly: BSK_CASM3C_VCAM1: BioMAP Diversity Plus: CASM3C Assay for Vascular cell adhesion molecule 1 (VCAM1) Biomarker Activity (AID 2283055).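 Note: VCAM-1 protein level quantified by ELISA on the cells.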 The settings on record: primary human coronary artery smooth muscle cells; actives raise or lower the signal.

Read-out in experiment [5]: Collagen III, COL3A1 (gene 1281)
In words: BSK_hDFCGF_CollagenIII: BioMAP Diversity Plus: hDFCGF Assay for Collagen III Biomarker Activity (AID 2283056). The settings on record: primary human foreskin fibroblasts; actives raise or lower the signal. In short, it runs like this: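 ELISA read-out of collagen III from human skin fibroblast cultures sampled 24 h post-dosing. Values were derived by bidirectional fitting relative to the DMSO vehicle control.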

Read-out in experiment [6]: Epidermal growth factor receptor (EGFR), EGFR (gene 1956)
Put plainly: BSK_hDFCGF_EGFR: BioMAP Diversity Plus: hDFCGF Assay for Epidermal growth factor receptor (EGFR) Biomarker Activity (AID 2283057). The settings on record: primary human foreskin fibroblasts; actives raise or lower the signal. In short, it runs like this:
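hDFCGF system, primary human foreskin fibroblasts; compound 24 h; EGFR measured by ELISA; DMSO = negative control/baseline; bidirectional fitting.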

Read-out in experiment [7]: Interleukin-8 (IL8), CXCL8 (gene 3576)
Put plainly: BSK_hDFCGF_IL8: BioMAP Diversity Plus: hDFCGF Assay for Interleukin-8 (IL8) Biomarker Activity (AID 2283058). The settings on record: primary human foreskin fibroblasts; actives raise or lower the signal. In short, it runs like this:
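Cells used are human skin primary fibroblasts. Chemical is added, cultures run 24 h, then IL-8 is quantified by ELISA, and gain or loss versus DMSO control is fitted in both directions.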

Read-out in experiment [8]: Macrophage colony-stimulating factor (MCSF), CSF1 (gene 1435)
In words: BSK_hDFCGF_MCSF: BioMAP Diversity Plus: hDFCGF Assay for Macrophage colony-stimulating factor (MCSF) Biomarker Activity (AID 2283060). The settings on record: primary human foreskin fibroblasts; actives raise or lower the signal. In short, it runs like this:
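Primary human foreskin fibroblasts dosed with chemical; 24 h later, M-CSF quantified by ELISA; curves fitted in both directions vs DMSO negative control.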

Experiment [9] is described as follows: BSK_hDFCGF_SRB: Viability Assessment in the BioMAP Diversity Plus: hDFCGF Assay (AID 2283061).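 Note: cells exposed to compound for 24 h before the read.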 The settings on record: primary human foreskin fibroblasts. In short, it runs like this: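 Readout is SRB absorbance at 560 nm, reflecting total protein in parallel cultures of human foreskin fibroblasts harvested 24 h after chemical dosing. Activity was fitted bidirectionally relative to DMSO.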

Read-out in experiment [10]: TIMP metallopeptidase inhibitor 1 (TIMP1), TIMP1 (gene 7076)
Put plainly: BSK_hDFCGF_TIMP1: BioMAP Diversity Plus: hDFCGF Assay for TIMP metallopeptidase inhibitor 1 (TIMP1) Biomarker Activity (AID 2283062). The settings on record: primary human foreskin fibroblasts; actives raise or lower the signal. In short, it runs like this:
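Human skin fibroblasts (primary), hDFCGF system; compound exposure 24 h; TIMP-1 by ELISA; bidirectional fit vs DMSO negative control; overt cytotoxicity by SRB in parallel wells.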

Read-out in experiment [11]: Monokine induced gamma interferon (MIG), CXCL9 (gene 4283)
Put plainly: BSK_hDFCGF_MIG: BioMAP Diversity Plus: hDFCGF Assay for Monokine induced gamma interferon (MIG) Biomarker Activity (AID 2283063). The settings on record: primary human foreskin fibroblasts; actives raise or lower the signal. In short, it runs like this: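 Chemicals were added to primary human foreskin fibroblast cultures, which were sampled 24 h later. MIG levels were then quantified by ELISA and responses fitted in both directions relative to DMSO.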

Read-out in experiment [12]: Matrix Metallopeptidase 1 (MMP1), MMP1 (gene 4312)
In words: BSK_hDFCGF_MMP1: BioMAP Diversity Plus: hDFCGF Assay for Matrix Metallopeptidase 1 (MMP1) Biomarker Activity (AID 2283064). The settings on record: primary human foreskin fibroblasts; actives raise or lower the signal. In short, it runs like this: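 Primary human foreskin fibroblasts in the hDFCGF system were dosed with test chemical, and MMP1 was measured by ELISA 24 h later. Values come from bidirectional curve fitting against the DMSO baseline.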

Read-out in experiment [13]: Plasminogen activator inhibitor-1 (PAI1), SERPINE1 (gene 5054)
Put plainly: BSK_hDFCGF_PAI1: BioMAP Diversity Plus: hDFCGF Assay for Plasminogen activator inhibitor-1 (PAI1) Biomarker Activity (AID 2283066). The settings on record: primary human foreskin fibroblasts; actives raise or lower the signal. In short, it runs like this:
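Primary dermal fibroblasts (human foreskin), hDFCGF system; compound 24 h; PAI-1 by ELISA; bidirectional fit vs DMSO control.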

Read-out in experiment [14]: Intercellular Adhesion Molecule 1 (ICAM1), ICAM1 (gene 3383)
Put plainly: BSK_KF3CT_ICAM1: BioMAP Diversity Plus: KF3CT Assay for Intercellular Adhesion Molecule 1 (ICAM1) Biomarker Activity (AID 2283067). The settings on record: primary human keratinocytes with fibroblasts; actives raise or lower the signal. In short, it runs like this:
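ICAM-1 levels are measured by ELISA 24 h after dosing a primary human co-culture of keratinocytes and foreskin fibroblasts. Activity in either direction is fitted relative to DMSO vehicle.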

Experiment [15] is described as follows: BSK_KF3CT_SRB: Viability Assessment in the BioMAP Diversity Plus: KF3CT Assay (AID 2283069).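 Note: total protein by sulforhodamine B staining as a cytotoxicity measure; read 24 h after compound addition.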 The settings on record: primary human keratinocytes with fibroblasts. In short, it runs like this: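 Human primary keratinocyte plus foreskin fibroblast co-culture exposed to chemicals for 24 h. Total protein measured by 0.1% sulforhodamine B staining after 10% TCA fixation, read at 560 nm; bidirectional fitting versus DMSO baseline.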

Read-out in experiment [16]: TIMP metallopeptidase inhibitor 2 (TIMP2), TIMP2 (gene 7077)
Put plainly: BSK_KF3CT_TIMP2: BioMAP Diversity Plus: KF3CT Assay for TIMP metallopeptidase inhibitor 2 (TIMP2) Biomarker Activity (AID 2283071). The settings on record: primary human keratinocytes with fibroblasts; actives raise or lower the signal. In short, it runs like this:
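Cells: human keratinocytes co-cultured with foreskin fibroblasts. Treat with chemical, 24 h. Measure TIMP-2 by ELISA; fit curves bidirectionally vs DMSO baseline.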

Read-out in experiment [17]: Vascular cell adhesion molecule 1 (VCAM1), VCAM1 (gene 7412)
Put plainly: BSK_hDFCGF_VCAM1: BioMAP Diversity Plus: hDFCGF Assay for Vascular cell adhesion molecule 1 (VCAM1) Biomarker Activity (AID 2283065). The settings on record: primary human foreskin fibroblasts; actives raise or lower the signal. In short, it runs like this: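 Human foreskin fibroblast primary cells, chemical exposure 24 h; VCAM-1 by ELISA; bidirectional fit, DMSO = negative control/baseline.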

Read-out in experiment [18]: Interleukin-1 alpha (IL1a), IL1A (gene 3552)
In words: BSK_KF3CT_IL1a: BioMAP Diversity Plus: KF3CT Assay for Interleukin-1 alpha (IL1a) Biomarker Activity (AID 2283070). The settings on record: primary human keratinocytes with fibroblasts; actives raise or lower the signal. In short, it runs like this: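 Human keratinocyte plus foreskin fibroblast primary co-culture, sampled 24 h after chemical dosing. IL-1a measured by ELISA; responses fitted bidirectionally against DMSO baseline (negative control), so gain or loss of signal both count.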

Read-out in experiment [19]: Interferon-gamma inducible Protein 10 (IP10), CXCL10 (gene 3627)
In words: BSK_KF3CT_IP10: BioMAP Diversity Plus: KF3CT Assay for Interferon-gamma inducible Protein 10 (IP10) Biomarker Activity (AID 2283068). The settings on record: primary human keratinocytes with fibroblasts; actives raise or lower the signal. In short, it runs like this: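 In a primary skin co-culture of keratinocytes and fibroblasts, IP-10 is quantified by ELISA at 24 h after dosing. SRB staining of parallel wells monitors overt toxicity. Curves are fitted both directions against DMSO.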

Each structure is given as a SMILES string. Where “and” joins values, the source holds several entries; their conditions need not be identical. Equal values may be shown once. Some structures have more than one record in an assay (separate samples or runs), and their calls can disagree. Calls of active or inactive are those of the source. Rule for the calls: active = hit-call score of the fitted dose curve at least 0.9, where 1 is the maximum; inactive = score below 0.9.

Regarding `OCC(F)(OC(F)(F)C(F)(OC(F)(F)C(F)(F)C(F)(F)F)C(F)(F)F)C(F)(F)F` (stereo not drawn), the result in experiment [1], in [3], in experiment [4], in experiment [6], in experiment [7] and in experiment [13] was inactive. The AC50 in experiment [2] was 2.4 µM (active) and 2.74 µM (active); in experiment [5], 2.23 µM (active) and 1.98 µM (active); in experiment [6] it was 5.4 µM (active); in [7], 5.05 µM (active); in experiment [8], 2.34 µM (active) and 1.91 µM (active); in experiment [9] it was 6.02 µM (active) and 5.36 µM (active). Moreover, the AC50 in experiment [10] was 3.33 µM (active); in experiment [11], 2.24 µM (active) and 2.52 µM (active); in [12], 4.57 µM (active) and 4.92 µM (active); in experiment [13] it was 6.18 µM (active); in [14] it was 4.83 µM (active) and 3.33 µM (active); in experiment [15], 5.66 µM (active) and 4.19 µM (active). Besides, the AC50 in experiment [16] was 5.58 µM (active) and 5.62 µM (active).

On to `O=C1OC2(c3ccc(O)cc3Oc3cc(O)ccc32)c2ccccc21`, for which the outcome in [1], in experiment [2], in experiment [3], in experiment [4], in experiment [5] and in [6] was inactive. The outcome in [7], in [8], in [9], in experiment [10], in [11] and in [12] was inactive. Besides, the outcome in experiment [17], in [13], in [14], in [15], in experiment [18] and in experiment [16] was inactive.

Regarding `CCn1cc(C(=O)O)c(=O)c2ccc(C)nc21`, the result in experiment [1], in experiment [2], in [3], in [4], in [5] and in [6] was inactive. For the same compound, the outcome in experiment [7], in experiment [8], in experiment [9], in [10], in [11] and in [12] was inactive. Also, the outcome in [17], in [13], in [14], in [15] and in [16] was inactive.

Regarding `CCOC(=O)C=Cc1ccccc1`, the AC50 in experiment [1] was 0.0239 µM (active). The outcome in experiment [2], in experiment [3], in experiment [4], in experiment [5], in experiment [6] and in experiment [7] was inactive. The result in experiment [8], in [9], in experiment [10], in experiment [11], in experiment [12] and in [13] was inactive. Further, the result in experiment [14], in experiment [19], in [15] and in [16] was inactive.

Turning to `CC(C)(CO)CO`, the result in experiment [1], in experiment [2], in experiment [3], in experiment [4], in [5] and in experiment [6] was inactive. For the same compound, the result in [7], in experiment [8], in [9], in experiment [10], in [11] and in [12] was inactive. Besides, the result in experiment [13], in experiment [14], in [15] and in experiment [16] was inactive. Besides, the AC50 in experiment [9] is 4.62 µM (active).
